Laboratory results published in PubChem BioAssay (EPA / NIEHS).
Records with an inconclusive call do not appear. The source made the active and inactive calls. The calls were made as follows: active = hit-call score of the fitted dose curve at least 0.9, where 1 is the maximum; inconclusive = response in the unintended direction; inactive = score below 0.9.

Tests used:
[1] = biological target: human Thyroid Receptor Alpha (TRa), THRA (gene 7067) (UniProt P10827); assay: NVS_NR_hTRa_Antagonist: NovaScreen (NVS) Nuclear Receptor Binding Assay for human Thyroid Receptor Alpha Antagonism (TRa) (AID 2283362);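 also: activity is loss of signal relative to DMSO baseline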
Outline: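 AlphaLISA chemiluminescent immunoassay readout, taken 1 h post-dosing in a cell-free system with extracted protein. Activity was scored as signal loss against DMSO negative control, from duplicate single-concentration (25 uM) testing followed by concentration-response follow-up.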

[2] = biological target: human Serotonin Transporter (SERT), SLC6A4 (gene 6532) (UniProt P31645); assay: NVS_TR_hSERT: NovaScreen (NVS) Transporter Assay for human Serotonin Transporter (SERT) (AID 2283372)
Outline: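 Radioligand binding to native SERT in human platelet membranes, read by filter-based scintillation counting 1 h after dosing. Primary screen in duplicate at 25 uM; actives followed up in concentration series; loss of signal versus DMSO baseline.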

[3] = test system: guinea pig Dopamine Transporter (DAT), gene 100714898; assay: NVS_TR_gDAT: NovaScreen (NVS) Transporter Assay for guinea pig Dopamine Transporter (DAT) (AID 2283369);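 also: active compounds lower bound radioligand signal relative to DMSO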
Outline: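 Cell-free striatal membrane prep (guinea pig), 2 h exposure, filtration + scintillation readout of radioligand binding. Single-point 25 uM duplicate; actives rerun singleton, top conc 50 uM.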

[4] = biological target: Glucocorticoid receptor (Homo sapiens) (UniProt P04150); assay: NVS_NR_hGR: NovaScreen (NVS) Nuclear Receptor Binding Assay for human Glucocorticoid Receptor (GR) (AID 2283363);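 as to AC50: activity is loss of specific radioligand binding signal relative to DMSO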
Outline: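 Competitive displacement of a labelled ligand was measured on cell-free receptor preparations after 16 h exposure. Initial testing used 25 uM in duplicate with plate controls; confirmed actives went into concentration series.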

[5] = biological target: rat Androgen Receptor (AR), Ar (gene 24208) (UniProt P15207); assay: NVS_NR_rAR: NovaScreen (NVS) Nuclear Receptor Binding Assay for rat Androgen Receptor (AR) (AID 2283366)
Outline: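 Cell-free radioligand binding on extracts of prostate from testosterone-pretreated rats, read by filter-based scintillation counting 18 h after dosing. Loss of bound signal fitted positively versus DMSO; primary screen in duplicate at 25 uM, actives followed up in concentration series.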

[6] = biological target: guinea pig Sigma Receptor, Non-selective Binding, SIGMAR1 (gene 100135589) (UniProt Q60492); assay: NVS_OR_gSIGMA_NonSelective: NovaScreen (NVS) Nuclear Receptor Binding Assay for guinea pig Sigma Receptor, Non-selective Binding (AID 2283367)
Outline: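 gp brain membr., radioligand displacement, 1 h, filtration + scint. counting; DMSO = baseline; 25 uM x2 primary, conc.-response confirm.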

[7] = biological target: human Adenosine Transporter (Adot), SLC29A1 (gene 2030) (UniProt Q99808); assay: NVS_TR_hAdoT: NovaScreen (NVS) Transporter Assay for human Adenosine Transporter (Adot) (AID 2283368)
Outline: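 U937-derived membranes, cell-free radioligand binding, filter scintillation 1 h after dosing. 25 uM duplicate screen; hits (e.g. 30% inhibition) run in concentration-response up to 50 uM; loss of signal versus DMSO.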

[8] = biological target: Nuclear receptor subfamily 1 group I member 2 (Homo sapiens) (UniProt O75469); assay: NVS_NR_hPXR: NovaScreen (NVS) Nuclear Receptor Binding Assay for human Pregnane X Receptor (PXR) (AID 2283365);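 also: a drop in FRET signal versus DMSO baseline means the compound binds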
Outline: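 TR-FRET signal read at 2 h in a cell-free human PXR binding format. DMSO served as negative control and baseline; activity scored as signal loss. Single-concentration duplicate screen (25 uM), then concentration-response follow-up.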

Sequence of human Thyroid Receptor Alpha (TRa), THRA (gene 7067) (P10827 whole entry, looked up): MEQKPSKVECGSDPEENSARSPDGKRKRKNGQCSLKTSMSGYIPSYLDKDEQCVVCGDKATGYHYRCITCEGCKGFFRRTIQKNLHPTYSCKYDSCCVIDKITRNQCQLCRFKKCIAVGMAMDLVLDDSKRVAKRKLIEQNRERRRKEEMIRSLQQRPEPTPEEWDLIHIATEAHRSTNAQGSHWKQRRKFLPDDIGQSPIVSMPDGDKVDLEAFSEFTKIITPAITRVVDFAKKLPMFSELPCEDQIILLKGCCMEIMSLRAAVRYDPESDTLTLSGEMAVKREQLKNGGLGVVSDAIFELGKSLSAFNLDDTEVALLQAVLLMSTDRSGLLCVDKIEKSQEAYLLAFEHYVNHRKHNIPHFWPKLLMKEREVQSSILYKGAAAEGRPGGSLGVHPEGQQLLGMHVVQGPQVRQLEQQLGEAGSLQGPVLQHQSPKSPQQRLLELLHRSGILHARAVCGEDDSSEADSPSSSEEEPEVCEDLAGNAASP
Sequence of human Adenosine Transporter (Adot), SLC29A1 (gene 2030) (Q99808 whole entry, looked up): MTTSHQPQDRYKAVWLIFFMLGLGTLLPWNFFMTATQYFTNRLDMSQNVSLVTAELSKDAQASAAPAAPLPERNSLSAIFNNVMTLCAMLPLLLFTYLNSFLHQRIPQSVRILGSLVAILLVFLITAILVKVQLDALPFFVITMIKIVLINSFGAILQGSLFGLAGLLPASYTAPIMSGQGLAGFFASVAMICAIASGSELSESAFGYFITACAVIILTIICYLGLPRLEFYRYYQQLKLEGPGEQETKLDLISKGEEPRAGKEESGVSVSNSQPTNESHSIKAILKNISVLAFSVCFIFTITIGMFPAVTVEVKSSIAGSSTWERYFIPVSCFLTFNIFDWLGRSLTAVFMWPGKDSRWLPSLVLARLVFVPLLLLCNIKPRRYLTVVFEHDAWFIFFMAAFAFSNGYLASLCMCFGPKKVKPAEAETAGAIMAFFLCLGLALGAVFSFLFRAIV
Sequence of human Serotonin Transporter (SERT), SLC6A4 (gene 6532) (P31645 whole entry, looked up): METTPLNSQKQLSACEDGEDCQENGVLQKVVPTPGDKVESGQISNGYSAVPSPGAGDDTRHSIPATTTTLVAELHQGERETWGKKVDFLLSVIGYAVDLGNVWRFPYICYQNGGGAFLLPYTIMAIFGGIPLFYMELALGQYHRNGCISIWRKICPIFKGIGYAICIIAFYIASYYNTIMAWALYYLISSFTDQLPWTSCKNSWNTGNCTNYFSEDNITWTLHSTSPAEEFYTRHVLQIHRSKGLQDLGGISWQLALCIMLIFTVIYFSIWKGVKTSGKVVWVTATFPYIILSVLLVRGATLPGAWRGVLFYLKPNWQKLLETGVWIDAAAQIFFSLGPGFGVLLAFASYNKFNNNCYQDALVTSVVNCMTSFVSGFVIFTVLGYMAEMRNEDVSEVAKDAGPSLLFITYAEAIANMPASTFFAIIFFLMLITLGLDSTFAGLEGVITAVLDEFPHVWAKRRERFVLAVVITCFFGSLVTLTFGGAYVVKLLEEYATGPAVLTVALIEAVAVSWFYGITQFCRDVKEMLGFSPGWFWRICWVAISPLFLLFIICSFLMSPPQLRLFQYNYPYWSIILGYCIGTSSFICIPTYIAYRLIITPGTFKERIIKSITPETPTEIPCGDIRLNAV
Sequence of Glucocorticoid receptor (Homo sapiens) (P04150 whole entry, looked up): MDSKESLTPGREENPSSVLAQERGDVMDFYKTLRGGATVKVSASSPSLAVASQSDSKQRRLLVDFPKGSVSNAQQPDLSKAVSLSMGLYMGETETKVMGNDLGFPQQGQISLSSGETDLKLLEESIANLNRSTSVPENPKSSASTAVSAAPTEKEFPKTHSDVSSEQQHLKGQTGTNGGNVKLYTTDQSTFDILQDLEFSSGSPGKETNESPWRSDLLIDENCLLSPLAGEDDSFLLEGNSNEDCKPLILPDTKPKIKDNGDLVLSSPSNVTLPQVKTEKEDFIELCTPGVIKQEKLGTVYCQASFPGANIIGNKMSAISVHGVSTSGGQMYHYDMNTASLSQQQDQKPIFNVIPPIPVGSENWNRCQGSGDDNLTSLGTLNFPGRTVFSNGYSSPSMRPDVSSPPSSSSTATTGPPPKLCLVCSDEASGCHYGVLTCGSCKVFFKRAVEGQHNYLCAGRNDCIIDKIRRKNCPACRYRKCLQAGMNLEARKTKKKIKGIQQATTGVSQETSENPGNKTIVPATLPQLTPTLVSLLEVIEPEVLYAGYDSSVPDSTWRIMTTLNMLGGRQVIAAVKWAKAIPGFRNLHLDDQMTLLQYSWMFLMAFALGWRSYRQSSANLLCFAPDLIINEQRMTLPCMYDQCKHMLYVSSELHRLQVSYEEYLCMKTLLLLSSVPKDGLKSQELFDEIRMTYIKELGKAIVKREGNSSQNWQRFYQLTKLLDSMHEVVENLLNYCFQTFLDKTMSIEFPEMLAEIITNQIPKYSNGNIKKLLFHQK
Sequence of guinea pig Sigma Receptor, Non-selective Binding, SIGMAR1 (gene 100135589) (Q60492 whole entry, looked up): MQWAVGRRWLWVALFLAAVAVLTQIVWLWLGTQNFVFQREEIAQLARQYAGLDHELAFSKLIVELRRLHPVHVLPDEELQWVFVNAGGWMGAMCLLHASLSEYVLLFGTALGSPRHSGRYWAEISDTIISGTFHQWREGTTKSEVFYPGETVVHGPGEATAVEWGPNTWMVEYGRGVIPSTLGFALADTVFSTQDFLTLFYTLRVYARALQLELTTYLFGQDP
Sequence of Nuclear receptor subfamily 1 group I member 2 (Homo sapiens) (O75469 whole entry, looked up): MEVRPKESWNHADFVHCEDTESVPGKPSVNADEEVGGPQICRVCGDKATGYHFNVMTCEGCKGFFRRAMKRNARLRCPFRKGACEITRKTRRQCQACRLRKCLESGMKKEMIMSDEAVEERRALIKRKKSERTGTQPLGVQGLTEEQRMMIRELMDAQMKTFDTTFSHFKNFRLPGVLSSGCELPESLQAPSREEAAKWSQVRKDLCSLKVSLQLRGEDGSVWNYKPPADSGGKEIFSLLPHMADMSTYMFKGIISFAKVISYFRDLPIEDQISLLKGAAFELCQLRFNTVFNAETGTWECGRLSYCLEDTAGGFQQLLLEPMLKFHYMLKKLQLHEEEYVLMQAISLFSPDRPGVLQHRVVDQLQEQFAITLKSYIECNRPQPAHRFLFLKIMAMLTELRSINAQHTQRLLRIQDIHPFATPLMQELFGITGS
Sequence of rat Androgen Receptor (AR), Ar (gene 24208) (P15207 whole entry, looked up): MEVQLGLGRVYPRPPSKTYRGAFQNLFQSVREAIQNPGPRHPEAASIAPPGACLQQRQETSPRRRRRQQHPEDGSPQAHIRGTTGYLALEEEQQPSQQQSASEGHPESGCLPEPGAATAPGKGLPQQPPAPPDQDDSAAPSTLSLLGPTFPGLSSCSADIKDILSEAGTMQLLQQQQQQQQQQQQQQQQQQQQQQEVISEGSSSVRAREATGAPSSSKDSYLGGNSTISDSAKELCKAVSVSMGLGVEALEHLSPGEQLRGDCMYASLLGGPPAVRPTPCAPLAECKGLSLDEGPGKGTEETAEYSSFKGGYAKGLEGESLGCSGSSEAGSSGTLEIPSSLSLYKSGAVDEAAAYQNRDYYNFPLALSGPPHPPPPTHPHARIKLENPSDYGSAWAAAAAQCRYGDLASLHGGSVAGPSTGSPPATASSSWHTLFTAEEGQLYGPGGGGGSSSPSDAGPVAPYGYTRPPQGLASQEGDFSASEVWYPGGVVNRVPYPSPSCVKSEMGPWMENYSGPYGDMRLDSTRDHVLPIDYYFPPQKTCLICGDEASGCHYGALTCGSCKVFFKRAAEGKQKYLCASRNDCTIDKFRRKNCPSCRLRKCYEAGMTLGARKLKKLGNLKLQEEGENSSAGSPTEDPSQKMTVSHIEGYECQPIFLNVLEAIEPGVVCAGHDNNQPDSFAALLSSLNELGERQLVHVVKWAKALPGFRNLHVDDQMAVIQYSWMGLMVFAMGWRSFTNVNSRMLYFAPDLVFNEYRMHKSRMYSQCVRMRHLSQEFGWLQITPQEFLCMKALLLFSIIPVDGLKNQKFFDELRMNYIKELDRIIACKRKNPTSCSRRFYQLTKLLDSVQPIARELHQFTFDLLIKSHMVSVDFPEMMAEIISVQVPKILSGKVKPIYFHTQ

Which outcome [1] does the source give for O=C1CCC(C2CCCCC2)CC1 here?
Its outcome is “inactive”.

How did the AC50 [1] turn out when CCCCCCCCCCCO was run?
Its AC50 is 28.4 µM (active).

For NCc1cccc(C2CCN(C(=O)c3ccc(C#Cc4ccccc4F)o3)CC2)c1, which outcome [2] is on record?
The outcome was “inactive”.

For CCCOC(=O)c1cc(O)c(O)c(O)c1, which AC50 [3] is on record?
Its AC50 is 25 µM (active).

For Cc1cc(F)ccc1-c1cc(N2CC[C@@H](O)[C@H]2CO)ncc1N(C)C(=O)C(C)(C)c1cc(C(F)(F)F)cc(C(F)(F)F)c1, which AC50 [4] is on record?
The AC50 was 4.3 µM (active).

And the outcome [5]?
Its outcome is “inactive”.

What about the AC50 [3] of the same compound?
The AC50 was 8.3 µM (active).

Which results are given for O=C1c2ccccc2C(=O)N1CCc1noc(-c2ccc(CN3CCCCCC3)s2)n1?
AC50 [6]: 6.76 µM (active); AC50 [7]: 21.1 µM (active); AC50 [3]: 13.9 µM (active); outcome [2]: inactive

With CCCCCc1ccc(N)cc1 as the compound, how does the AC50 [3] read?
The AC50 was 25 µM (active).

What does the source list for c1ccc(C[n+]2cccc3ccccc32)cc1?
AC50 [6]: 8.14 µM (active); AC50 [3]: 10.1 µM (active)

Which AC50 [7] does the source give for Cc1ccc2oc(CN(Cc3ccccc3)C(=O)Nc3c(F)cc(F)cc3F)c(-c3ccc(Cl)cc3)c2c1 here?
Its AC50 is 1.1 µM (active).

And the outcome [3]?
The outcome was “inactive”.

For O=C(Nc1ccc(Cl)cc1)Nc1ccc(Cl)c(Cl)c1, which outcome [2] is on record?
Its outcome is “inactive”.

With Oc1ccc2ccccc2c1 as the compound, how does the outcome [4] read?
The outcome was “inactive”.

And the AC50 [3]?
The AC50 was 21.3 µM (active).

Which outcome [4] does the source give for CN1C(=O)N(c2ccccc2Br)Cc2cnc(Nc3ccc4c(c3)OCC(CO)O4)nc21 (stereo not given) here?
The outcome was “inactive”.

Which AC50 [4] does the source give for COc1cc(C(=O)NC2CCN(C)CC2)ccc1Nc1ncc2c(n1)N(C1CCCC1)CC(F)(F)C(=O)N2C here?
Its AC50 is 9.44 µM (active).

And the AC50 [6]?
The AC50 was 9.05 µM (active).

And the AC50 [7]?
The AC50 was 1.27 µM (active).

What about the AC50 [3] of the same compound?
The AC50 was 13.8 µM (active).

Which AC50 [4] does the source give for CCOC(=O)O[C@H](C)OC(=O)c1ccc2c(c1)cc(C(=O)NC1CCN(C(C)C)CC1)n2Cc1cc(-c2ccc(Cl)s2)on1 here?
The AC50 was 4.59 µM (active).

What about the AC50 [6] of the same compound?
Its AC50 is 0.226 µM (active).

What about the AC50 [3] of the same compound?
Its AC50 is 13.8 µM (active).

And the outcome [2]?
Its outcome is “inactive”.

Which results are given for Clc1ccccc1C(c1ccccc1)(c1ccccc1)n1ccnc1?
AC50 [4]: 0.7 µM (active); outcome [8]: inactive

For CCN(Cc1cccnc1)C(=O)c1cccc(Cl)c1[C@]1(C)C(=O)N(Cc2ccc(OC)cc2OC)c2ccc(Cl)cc21, which AC50 [4] is on record?
The AC50 was 4.93 µM (active).

And the AC50 [7]?
Its AC50 is 1.55 µM (active).

CCCCCCCC[Si](OCC)(OCC)OCC was tested. Which outcome [8] did it give?
The outcome was “inactive”.

Which AC50 [6] does the source give for CCCCCCCCCCCC[N+](C)(C)C here?
Its AC50 is 0.123 µM (active).

What about the outcome [7] of the same compound?
Its outcome is “inactive”.

And the AC50 [3]?
Its AC50 is 25 µM (active).

Which results are given for COc1ccc2cc(S(=O)(=O)N[C@H](CC(=O)N[C@H](Cc3ccc(CN4[C@H](C)CCC[C@@H]4C)cc3)C(=O)N(C)C(C)C)c3ccc4c(c3)OCO4)ccc2c1?
outcome [4]: inactive; AC50 [6]: 1.74 µM (active); AC50 [7]: 9.24 µM (active); AC50 [3]: 13.9 µM (active); outcome [2]: inactive

Which AC50 [6] does the source give for CCCCCCCCN(C)CCCCCCCC here?
The AC50 was 0.212 µM (active).

Cc1oc2c(NC(=O)c3c(Cl)cccc3Cl)cccc2c1C(C)(C)O was tested. Which AC50 [7] did it give?
Its AC50 is 25 µM (active).

For O=c1[nH]sc2ccccc12, which AC50 [7] is on record?
The AC50 was 17.2 µM (active).

What about the AC50 [3] of the same compound?
The AC50 was 40.5 µM (active).

Which outcome [8] does the source give for Oc1ccccc1 here?
The outcome was “inactive”.

Which AC50 [6] does the source give for COc1cccc([C@H](O)C2CCN(CCc3ccc(F)cc3)CC2)c1OC here?
Its AC50 is 0.29 µM (active).

What about the AC50 [3] of the same compound?
The AC50 was 19.9 µM (active).

How did the AC50 [4] turn out when CN(C[C@@H](CC[N+]12CCC(C3CCCCC3)(CC1)CC2)c1ccc(Cl)c(Cl)c1)C(=O)c1cc(C(F)(F)F)cc(C(F)(F)F)c1 was run?
The AC50 was 6.49 µM (active).

What about the AC50 [8] of the same compound?
Its AC50 is 25 µM (active).

And the AC50 [2]?
The AC50 was 17.5 µM (active).

What does the source list for CN(C)C(=O)C1(N2CCCCC2)CCN(CC[C@@]2(c3ccc(Cl)c(Cl)c3)CN(C(=O)c3ccccc3)CCO2)CC1?
AC50 [4]: 3.41 µM (active); AC50 [6]: 6 µM (active); AC50 [3]: 6.54 µM (active); AC50 [2]: 36 µM (active)

Which results are given for Cc1occc1C(=O)Nc1ccc(C(=O)N2CCC(F)(F)/C(=C\C(=O)N3CCC(N4CCCCC4)CC3)c3ccccc32)cc1?
AC50 [6]: 2.93 µM (active); AC50 [7]: 8.75 µM (active); AC50 [3]: 7.8 µM (active)

NC(=O)c1nc(-c2cccc(-c3cc(F)ccc3OCC(F)(F)C(F)(F)F)c2)n[nH]1 was tested. Which outcome [8] did it give?
The outcome was “inactive”.

With CC1(C)NC(=O)N(c2ccc([N+](=O)[O-])c(C(F)(F)F)c2)C1=O as the compound, how does the outcome [8] read?
The outcome was “inactive”.
